Data on 34 compounds can be found in PubChem BioAssay (NCATS).

The structures appear in SMILES notation. Inconclusive results are not listed. Values without a mark were called inactive. Calls of active or inactive are those of the source. The call rests on the fitted dose curve; in most records, active means well fitted curve in the direction sought with a large enough effect; inconclusive means small, poorly fitted or top-dose-only effect, or another doubt; inactive means no such curve, though single readings can be large; an effect the other way counts as inactive or inconclusive.

Assay [1] deals with Rap guanine nucleotide exchange factor 3 (Homo sapiens) (UniProt O95398). Kind of assay: Confirmatory qHTS for antagonist of cAMP-regulated guanine nucleotide exchange factor 3 (EPAC1) (AID 1645880). Further: nearly all actives have a fitted effect of over 55% in size. Further: potency means the concentration at half of the fitted maximal effect.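 On activity, negative = inhibition: plate controls were DMSO only for no effect and full effect of the ATA control for full effect.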 Particulars: EPAC1 Rap1B-BODIPY-GDP exchange, fluorescence; activity, negative = inhibition: at 115 µM (top of the series). In a few lines:
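Released BODIPY-GDP fluoresces less than Rap1-bound BODIPY-GDP; the signal is followed at 480/540 nm at 5-min intervals over 30 min, after 5 min at room temperature. Reactions contain 100 nM EPAC1, 250 nM RAP1B-BODIPY-GDP and 50 uM GDP; results are normalized to ATA and DMSO.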
On the technique in general: Quantitative high-throughput screening tests each substance at several concentrations.

For assay [2] the target is unchanged. Kind of assay: Confirmatory qHTS for agonist of cAMP-regulated guanine nucleotide exchange factor 3 (EPAC1) (AID 1645881). Further: nearly all actives have a fitted effect of over 75% in size. Further: potency means the concentration at half of the fitted maximal effect.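 On activation: EPAC1 catalysed release of BODIPY-GDP from Rap1B seen as fluorescence loss; 100% = effect of cAMP agonist control.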
Assay [3] has as its target Rap guanine nucleotide exchange factor 4 (Homo sapiens) (UniProt Q8WZA2). Kind of assay: Confirmatory qHTS for agonist of cAMP-regulated guanine nucleotide exchange factor 4 (EPAC2) (AID 1645884).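 Further: nucleotide exchange releases bodipy-GDP from Rap1 and this lowers its fluorescence; nearly all actives have a fitted effect of over 65% in size.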 Further: potency means the concentration at half of the fitted maximal effect. On activation: on the % scale 0 is the no-effect control and ±100 the full control effect.
Assay [4] concerns the target Rap guanine nucleotide exchange factor 3 (Homo sapiens) (UniProt O95398). In words: Counterscreen qHTS for antagonist of cAMP-regulated guanine nucleotide exchange factor 3 (EPAC1) (AID 1645888). Further: % of control where 0% means no effect. In a few lines: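 Measured: fluorescence of BODIPY-GDP bound to Rap1B, which falls as exchange proceeds. Conditions include 50 uM competing GDP, 5 and 30 min reads, and a later cAMP challenge for antagonist detection.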

Sequence of Rap guanine nucleotide exchange factor 4 (Homo sapiens) (Q8WZA2 whole entry, looked up): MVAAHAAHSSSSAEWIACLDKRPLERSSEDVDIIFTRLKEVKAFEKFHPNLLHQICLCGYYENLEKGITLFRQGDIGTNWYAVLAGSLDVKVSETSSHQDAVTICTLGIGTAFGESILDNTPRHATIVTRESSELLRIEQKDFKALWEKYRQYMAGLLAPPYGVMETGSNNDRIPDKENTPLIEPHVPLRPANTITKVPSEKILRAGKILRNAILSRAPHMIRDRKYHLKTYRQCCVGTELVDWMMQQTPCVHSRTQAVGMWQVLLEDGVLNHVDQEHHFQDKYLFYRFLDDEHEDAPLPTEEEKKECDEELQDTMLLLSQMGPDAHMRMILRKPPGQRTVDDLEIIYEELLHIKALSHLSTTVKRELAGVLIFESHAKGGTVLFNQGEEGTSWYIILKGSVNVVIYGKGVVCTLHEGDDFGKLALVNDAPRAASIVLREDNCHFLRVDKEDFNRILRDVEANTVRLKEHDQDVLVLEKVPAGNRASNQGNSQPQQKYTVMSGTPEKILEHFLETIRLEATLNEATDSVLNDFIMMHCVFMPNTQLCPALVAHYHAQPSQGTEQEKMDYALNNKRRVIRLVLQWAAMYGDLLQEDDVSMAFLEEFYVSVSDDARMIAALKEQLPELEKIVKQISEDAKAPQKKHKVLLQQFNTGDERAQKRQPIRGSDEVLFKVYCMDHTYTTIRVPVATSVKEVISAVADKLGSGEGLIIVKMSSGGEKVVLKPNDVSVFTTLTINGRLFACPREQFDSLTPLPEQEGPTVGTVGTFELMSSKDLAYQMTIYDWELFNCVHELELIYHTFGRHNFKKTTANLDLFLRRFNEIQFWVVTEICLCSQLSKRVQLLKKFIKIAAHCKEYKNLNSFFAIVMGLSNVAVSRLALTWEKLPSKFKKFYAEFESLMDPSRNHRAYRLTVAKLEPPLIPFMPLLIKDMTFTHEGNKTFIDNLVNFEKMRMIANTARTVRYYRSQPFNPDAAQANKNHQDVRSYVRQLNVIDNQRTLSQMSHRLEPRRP
Sequence of Rap guanine nucleotide exchange factor 3 (Homo sapiens) (O95398 whole entry, looked up): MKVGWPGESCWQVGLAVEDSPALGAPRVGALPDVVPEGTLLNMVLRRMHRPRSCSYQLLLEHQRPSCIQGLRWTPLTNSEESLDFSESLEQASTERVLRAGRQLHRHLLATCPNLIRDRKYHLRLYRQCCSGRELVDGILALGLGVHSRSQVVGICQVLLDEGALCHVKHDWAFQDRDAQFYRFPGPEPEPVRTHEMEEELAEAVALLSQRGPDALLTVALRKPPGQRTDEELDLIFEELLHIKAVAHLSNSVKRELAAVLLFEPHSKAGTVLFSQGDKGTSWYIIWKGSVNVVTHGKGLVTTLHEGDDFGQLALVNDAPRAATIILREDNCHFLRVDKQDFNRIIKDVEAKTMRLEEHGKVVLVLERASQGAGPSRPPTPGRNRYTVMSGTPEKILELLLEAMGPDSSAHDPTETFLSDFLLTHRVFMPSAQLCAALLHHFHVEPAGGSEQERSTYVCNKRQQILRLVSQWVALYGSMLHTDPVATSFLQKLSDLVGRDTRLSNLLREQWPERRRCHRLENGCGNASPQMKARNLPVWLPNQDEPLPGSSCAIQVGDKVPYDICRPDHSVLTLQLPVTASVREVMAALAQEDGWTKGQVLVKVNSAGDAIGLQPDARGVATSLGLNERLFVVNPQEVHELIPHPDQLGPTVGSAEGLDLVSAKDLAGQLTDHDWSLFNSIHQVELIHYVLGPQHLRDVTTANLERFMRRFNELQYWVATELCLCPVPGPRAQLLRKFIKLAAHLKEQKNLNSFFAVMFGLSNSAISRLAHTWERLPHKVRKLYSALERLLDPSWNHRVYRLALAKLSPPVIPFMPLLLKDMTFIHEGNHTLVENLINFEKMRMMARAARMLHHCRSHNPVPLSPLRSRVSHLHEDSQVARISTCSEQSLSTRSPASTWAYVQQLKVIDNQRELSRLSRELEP

Turning to `COc1ccc(NC(=O)c2cc(-c3ccco3)nc3ccccc23)cc1S(=O)(=O)N1CCOCC1`, the Potency in assay [1] is 9.53 µM (active). The Potency entry in assay [2], in assay [3] and in assay [4] was “inactive” in each case.
For `CN(Cc1ccnc2ccccc12)C(=O)C1CCC(=O)N(Cc2ccccc2F)C1` (stereo unspecified), the Potency result in assay [1], in assay [2], in assay [3] and in assay [4] was “inactive” in each case.
Take `O=C1/C(=C\c2cc([N+](=O)[O-])ccc2O)SC(=S)N1Cc1ccc(Cl)cc1`: in assay [1], the Potency is 75.7 µM (active). Moreover, the Potency result in assay [2], in assay [3] and in assay [4] was “inactive” throughout.
With `Nc1[nH]n2c(=O)cc(-c3ccccc3)nc2c1N=Nc1ccc(S(N)(=O)=O)cc1`, the Potency entry in assay [1], in assay [2], in assay [3] and in assay [4] was “inactive” in each case.
In the case of `CCn1c(O)c(/C=N/NC(=O)c2ccncc2)c(=O)n(CC)c1=S`, the Potency entry in assay [1] and in assay [4] was “inactive” in each case. Besides, the Potency in assay [2] is 35.5 µM (active); in assay [3], 25.1 µM (active).
On to `CCCOc1ccccc1NC(=O)c1c(-c2ccccc2)noc1C`, for which the Potency result in assay [1], in assay [2], in assay [3] and in assay [4] was “inactive” throughout.
Take `CN(C)CCNC(=O)c1ccc(-c2cn3c(-c4ccc(Oc5ccccc5)cc4)cnc3cn2)cc1`: the Potency result in assay [1], in assay [2], in assay [3] and in assay [4] was “inactive” throughout.
In the case of `O=C1C(O)=CC(=C(c2ccccc2)c2ccccc2)c2ccccc21`, the Potency result in assay [1], in assay [2], in assay [3] and in assay [4] was “inactive” each time.
In the case of `O=C(COc1ccccc1Cl)Nc1ccc(C(=O)c2ccc(C(=O)O)cc2)cc1`, the Potency entry in assay [1], in assay [2], in assay [3] and in assay [4] was “inactive” throughout.
For the compound `COc1ccccc1Nc1nc2ccc(C)cc2cc1C#N`, the Potency result in assay [1], in assay [2], in assay [3] and in assay [4] was “inactive” in each case.
In the case of `NC1=C(Cl)C(=O)c2ccc(S(N)(=O)=O)cc2C1=O`, in assay [1], the Potency was 75.7 µM (active). The Potency entry in assay [2], in assay [3] and in assay [4] was “inactive” in each case.
On to `Cc1cccc(C)c1-n1nnnc1C(c1ccnc2ccccc12)N(CCC#N)Cc1ccccc1` (stereo unspecified), for which the Potency result in assay [1], in assay [2], in assay [3] and in assay [4] was “inactive” throughout.
In the case of `COc1ccc(C(C#N)N2CCC(c3ccccc3)=N2)cc1OC` (stereo unspecified), the Potency entry in assay [1], in assay [2], in assay [3] and in assay [4] was “inactive” each time.
For `CCOC(=O)C1Nc2c(F)cc(C)cc2C2c3ccccc3CC12` (stereo unspecified), the Potency result in assay [1], in assay [2], in assay [3] and in assay [4] was “inactive” in each case.
In the case of `COc1cccc(N(C(=O)c2ccco2)C(C(=O)NC2CCCC2)c2cccnc2)c1` (stereo unspecified), the Potency result in assay [1], in assay [2], in assay [3] and in assay [4] was “inactive” throughout.
Take `CCCCOc1ccc(NS(=O)(=O)c2ccc(-n3cnnn3)cc2)cc1`: the Potency entry in assay [1], in assay [2], in assay [3] and in assay [4] was “inactive” in each case.
With `O=C(Cn1cnc2c(nnn2Cc2ccccc2)c1=O)N1CCN(c2ccccc2)CC1`, the Potency entry in assay [1], in assay [2], in assay [3] and in assay [4] was “inactive” throughout.
On to `Cc1ccc(-c2nnc(Nc3ccc4c(c3)OCO4)c3ccccc23)cc1S(N)(=O)=O`, for which the Potency in assay [1] was 47.8 µM (active). The Potency result in assay [2], in assay [3] and in assay [4] was “inactive” in each case.
Consider `CCC(=O)N1CCc2cc(OC)c(OC)cc2C1COc1ccc(F)cc1` (stereo unspecified), for which the Potency result in assay [1] and in assay [2] was “inactive” throughout. In assay [3], the activation was 5.75% [at 17.1 µM, percent relative to cAMP agonist control]. In assay [4], the activity change, negative = inhibition was -5.57% [at 30.8 µM].
Turning to `COc1ccc2cc(/C=C3\SC(=S)NC3=O)c(N3CCOCC3)nc2c1`, in assay [1], the Potency was 20 µM (active). The Potency result in assay [2] is “inactive”. The activation in assay [3] is 0.207% [at 17.1 µM, percent relative to cAMP agonist control]. In addition, the activity change, negative = inhibition in assay [4] is 3.21% [at 30.8 µM].
Turning to `O=C(CN1C(=O)c2ccccc2C1=O)Nc1cc([N+](=O)[O-])ccc1O`, the Potency entry in assay [1], in assay [2], in assay [3] and in assay [4] was “inactive” in each case.
For the compound `COC(=O)C1=CN(Cc2cccs2)C=C(C(=O)OC)C1c1cccc(O)c1`, the Potency result in assay [1], in assay [2], in assay [3] and in assay [4] was “inactive” in each case.
For the compound `COc1ccc2c(c1)C(CC(C)=O)N(c1ccc(-c3cccnc3)cc1)C(c1ccsc1)=C2` (stereo unspecified), the Potency entry in assay [1], in assay [2], in assay [3] and in assay [4] was “inactive” in each case.
On to `O=C(/C=C/c1ccco1)NCC1OCCc2ccccc21` (stereo unspecified), for which, in assay [1], the Potency was 19 µM (active). Also, the Potency result in assay [2], in assay [3] and in assay [4] was “inactive” in each case.
Regarding `O=S(=O)(O)c1ccc2c(c1)C(C(Cl)(Cl)Cl)OC(C(Cl)(Cl)Cl)O2` (stereo unspecified), the Potency in assay [1] is 31.6 µM (active). For the same compound, in assay [2], the Potency entry was “inactive”. Besides, the activation in assay [3] is 2.99% [at 17.1 µM, percent relative to cAMP agonist control]. Besides, the activity change, negative = inhibition in assay [4] was -10.8% [at 30.8 µM].
With `COC(C(=O)Nc1ccc(Br)cc1F)c1ccccc1` (stereo unspecified), the Potency entry in assay [1], in assay [2], in assay [3] and in assay [4] was “inactive” each time.
Consider `COc1ccc(/C=C2\N=C(SC)N(c3ccccc3OC)C2=O)cc1`, for which the Potency entry in assay [1] and in assay [2] was “inactive” in each case. Also, the activation in assay [3] is 7.24% [at 17.1 µM, percent relative to cAMP agonist control]. The activity change, negative = inhibition in assay [4] was -8.08% [at 30.8 µM].
Take `COc1cc(/C=C2\C(=O)N(c3cccc(C(=O)O)c3)N=C2C)ccc1OCc1ccccc1`: in assay [1], the Potency is 37.9 µM (active). Besides, the Potency entry in assay [2], in assay [3] and in assay [4] was “inactive” each time.
For `CC(C)NC(=O)c1sc(=S)n2c1[nH]c(=O)c1ccc(C(=O)NCCc3ccc(Cl)cc3)cc12`, the Potency in assay [1] was 50.1 µM (active). The Potency entry in assay [2] was “inactive”. Further, the activation in assay [3] is 4.17% [at 17.1 µM, percent relative to cAMP agonist control]. The activity change, negative = inhibition in assay [4] was -15.1% [at 30.8 µM].
As for `O=C(Cc1c(Cl)cccc1Cl)Nc1ccc(S(=O)(=O)Nc2ncccn2)cc1`, the Potency result in assay [1], in assay [2], in assay [3] and in assay [4] was “inactive” each time.
In the case of `O=[N+]([O-])c1ccccc1O[C@@H]1O[C@H](CO)[C@H](O)[C@H](O)[C@H]1O`, the Potency result in assay [1], in assay [2], in assay [3] and in assay [4] was “inactive” throughout.
As to `CCCCN(C(=O)c1ccc2c(c1)OCO2)c1ccccc1`, the Potency entry in assay [1], in assay [2], in assay [3] and in assay [4] was “inactive” throughout.
For the compound `Cc1nc2cc(-c3ccsc3-n3c(C)ccc3C)[nH]n2c(=O)c1Cl`, in assay [1], the Potency was 37.9 µM (active). For the same compound, the Potency result in assay [2], in assay [3] and in assay [4] was “inactive” in each case.
As for `CCOC(=O)c1ccccc1NC(=O)COC(=O)C(Cc1c[nH]c2ccccc12)NC(C)=O` (stereo unspecified), the Potency result in assay [1], in assay [2], in assay [3] and in assay [4] was “inactive” throughout.
